This note sets out measurements from PubChem BioAssay.

For this assay, the target named is Torsin-1A (Homo sapiens) (UniProt O14656). The experiment in a line: torsin A mutant lysate binding on microarrays – cell lysate, small-molecule microarray, COS7 lysate, 635/667 nm fluorescence, primary screen (AID 1150).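 Further: score pools 667 nm emission and signal to noise measuring lysate protein binding.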 The conditions noted are these: COS7 hTOR1A mutant lysate, 635 nm fluorescence, higher = more signal.
Torsin-1A (Homo sapiens), sequence (O14656 whole entry, looked up): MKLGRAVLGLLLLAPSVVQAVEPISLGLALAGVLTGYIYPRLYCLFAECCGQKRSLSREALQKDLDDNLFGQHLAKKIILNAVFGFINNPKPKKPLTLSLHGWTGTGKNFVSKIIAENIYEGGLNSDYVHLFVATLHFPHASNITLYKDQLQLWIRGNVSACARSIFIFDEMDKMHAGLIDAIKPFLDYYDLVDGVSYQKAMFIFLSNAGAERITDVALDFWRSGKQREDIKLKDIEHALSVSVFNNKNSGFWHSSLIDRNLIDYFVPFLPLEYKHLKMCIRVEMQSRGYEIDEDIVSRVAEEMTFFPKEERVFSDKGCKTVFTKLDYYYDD
In turn, `C=CCC(OC(C)=O)[C@@H]1[C@@H](N(Cc2cccc3ccccc23)C(=O)c2cccc3ccccc23)c2cc(OCCCO)ccc2N1C(=O)c1ccc2ccccc2n1` (stereo partly specified) registered a composite z-score of -0.297. For `COc1ccc(C(O)C2C=CC3C(=O)NC(=O)C3N2Nc2ccccn2)cc1OCc1ccccc1` (stereo unspecified), the composite z-score turned out to be 0.435. To `CCCN1C(=O)[C@@]2(CCC(=O)OC(C)(C)C)N=C(c3ccc(OCCCO)cc3)O[C@H]2c2ccccc21` belongs 0.408; to `COc1cccc(C(=O)O[C@H]2CC[C@]3(C)C4=C(CCC3C2(C)C)[C@]2(C)CC[C@H]([C@H](C)CCCC(C)C)[C@@]2(C)CC4)c1` (stereo partly specified), 0.216.

In the case of `COc1cc2c(cc1OC)CN(C(=O)[C@@H]1[C@H]3C(=O)O[C@H](c4ccccc4)[C@H](c4ccccc4)N3[C@H](c3ccccc3OCCO)[C@@]13C(=O)Nc1ccc(C#CCNC(N)=O)cc13)CC2`, the composite z-score turned out to be 0.812. On to `CN(C)CCCCNC(=O)[C@H]1C[C@H]2C(=O)N[C@@H](Cc3ccccc3)C(=O)N2[C@H]1c1ccc(O)cc1`, for which the composite z-score was 0.734.

In the case of `COc1ccc(CCN2C(=O)[C@@]3(Cc4ccccc42)c2ccccc2C(=O)N(Cc2ccccc2Cl)[C@H]3c2ccc(CO)cc2)cc1`, the composite z-score was -0.77. With `CCCCCCCCCCC(O)C1C=CC2C(=O)N(Cc3ccccc3)C(=O)C2N1n1cnnc1` (stereo unspecified), the composite z-score was determined as 0.567. Under `COCCOC(=O)N1C(=O)[C@@]2(c3cc(C#CCC(C(=O)OC)C(=O)OC)ccc31)[C@H](C(=O)N1CCN(c3ncccn3)CC1)[C@H]1C(=O)O[C@H](c3ccccc3)[C@H](c3ccccc3)N1[C@@H]2c1ccc(OCCO)cc1` stands 0.542; under `C=C(COC)C(=O)CC[C@@H](OC(=O)c1cccnc1)c1ccc(CO)o1`, -0.332; under `C=C[C@@H](COC(C)=O)N(Cc1ccc([N+](=O)[O-])cc1)S(=O)(=O)c1ccc(Br)cc1`, 0.0176.

The compound `O=C1O[C@@H](c2ccccc2)[C@@H](c2ccccc2)N2[C@@H](c3ccc(O)cc3)[C@]3(C(=O)Nc4ccc(C#CC5(O)CCCCCC5)cc43)[C@@H](C(=O)N3CCCCCCC3)[C@H]12` yielded a composite z-score of 2.35.

Take `COC(=O)C[C@@H]1C[C@H](C)[C@]2(O1)C(=O)N(Cc1ccccc1)c1ccc(NC(C)=O)cc12`: the composite z-score amounted to 0.362.

`CC(C)(C)N1CC=CC23O[C@@H]4C=CCOC(=O)[C@@H]4[C@H]2C(=O)N(CCCCCO)[C@@H]3C1=O` (stereo partly specified) displayed a composite z-score of -1.05. `C=CCN1C(=O)[C@]2(O[C@H](CCO)[C@@H]([Si](C)(C)c3ccc(OC)cc3)[C@@H]2C)c2cc(NC(=O)[C@H](C)O)ccc21` gave a composite z-score of 0.499. For `C=CC(=C)C1=CCO[C@@H]1[C@H]1CCCN1S(=O)(=O)c1ccccc1[N+](=O)[O-]`, the composite z-score turned out to be 0.136. To `COc1ccc(NN2C(C(O)c3ccc(OC)c(OCc4ccccc4)c3)C=CC3C(=O)N(C4CCCCC4)C(=O)C32)cc1` (stereo unspecified) belongs 0.185; to `[N-]=[N+]=NCc1ccccc1[C@@H]1OC(c2ccc(OCCCO)cc2)=N[C@]1(Cc1ccccc1)C(=O)N1CCCCC1`, -0.271; to `CC(C)(C)N1CC=CC23O[C@@H]4/C=C\CCCOC(=O)C4[C@H]2C(=O)N(CCO)[C@@H]3C1=O` (stereo partly specified), -0.875. To `O=C1O[C@H](c2ccccc2)[C@H](c2ccccc2)N2[C@H]1[C@@H](C(=O)O)[C@]1(C(=O)Nc3ccc(C#CC4=CCCCC4)cc31)[C@H]2c1ccc(OCCO)cc1` belongs 1.16; to `COC(=O)C[C@H]1O[C@]2(C(=O)N(Cc3ccccc3)c3ccc(NC(C)=O)cc32)[C@@H](C)[C@@H]1[Si](C)(C)c1ccc(OC)cc1`, 0.033. As to `CC(C)CNC(=O)[C@@H]1c2ccccc2C(=O)N(Cc2cc(C(F)(F)F)cc(C(F)(F)F)c2)[C@H]1c1ccc(CO)cc1`, the composite z-score is -0.537. `COc1ccccc1CN1C(=O)c2ccccc2[C@@H](C(=O)NCCN2CCOCC2)[C@@H]1c1ccc(CO)cc1` came in with a composite z-score of 0.767.

Compound `NCCCCCCNC(=O)[C@H]1C[C@H]2C(=O)NCC(=O)N2[C@H]1c1cccc(OCCO)c1` had a composite z-score of 0.872.

On to `COCCOC(=O)N1C(=O)[C@@]2(c3ccccc31)[C@H](C(=O)NC[C@H](O)c1ccccc1)[C@H]1C(=O)O[C@H](c3ccccc3)[C@H](c3ccccc3)N1[C@@H]2c1ccc(OCCO)cc1`, for which the composite z-score was determined as 0.857.

Take `CC(C)N1CC=CC23O[C@@H]4C=CCOC(=O)[C@@H]4[C@H]2C(=O)N(CCO)[C@@H]3C1=O` (stereo partly specified): the composite z-score is -1.48. Under `COC(=O)[C@@]1(Cc2ccccc2)[C@H]2c3cc(C(=O)N4CCCC4)n(C)c3C[C@H]2CN1C(=O)c1ccccc1` stands 0.0645. To `O=C1[C@]2(CO)C=C(Br)[C@@H](C[C@@H]2c2ccccc2)[C@@]12CO2` belongs 0.0294.

As for `CCCCC(O)C1C=CC2C(=O)N(C3CCCCC3)C(=O)C2N1Nc1ccc(OC)cc1` (stereo unspecified), the composite z-score was -0.001. In turn, `COc1ccc(C(O)C2C=CC3C(=O)N(c4ccccc4)C(=O)C3N2Nc2ccc([N+](=O)[O-])cc2)cc1OCc1ccccc1` (stereo unspecified) registered a composite z-score of 0.159. To `Cc1ccc(S[C@]2(C(=O)NCc3ccccc3)CC(=O)N(Cc3ccccc3)[C@@H]2c2ccc(CO)cc2)cc1` belongs 0.248; to `C=C(COC)/C(=C/C[C@H](OC(=O)c1ccncc1)c1cccc(OCCO)c1)c1cc(C(=O)OC)ccc1OC`, 0.849. In the case of `COC(=O)[C@@]1(Cc2ccccc2)[C@H]2c3cc(C(=O)N(C)C)n(Cc4cc(C)n(C)n4)c3C[C@H]2CN1C(=O)c1ccccc1`, the composite z-score amounted to 1.99. To `COC(=O)[C@@]1(Cc2ccccc2N=[N+]=[N-])COC(c2ccc(OCCCO)cc2)=N1` belongs 1.17; to `CN1CCC(CCCO)=CC1c1ccc(CN2CCCC2)cc1` (stereo unspecified), 2.86; to `CC(=CC1CCCCC1)[C@@H](NC(=O)c1ccc(C(F)(F)F)cc1)c1ccc(-c2ccccc2)cc1`, -0.336.
